Bioassay records (PubChem BioAssay)
HEK cytotox: HEK 293 cell cytotoxicity; HEK 293 viability, ATP luminescence (CellTiter-Glo), 48-72 h; 6.6% of 94,000 active; Potency, µM (highest dose often 115 µM), inactives show at the top dose activity change, negative = cytotoxicity, most hits filed as inhibitors; further: on the % scale 0 is the no-effect control and ±100 the full control effect; nearly all actives have a fitted effect of over 60% in size
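ATP-coupled CellTiter-Glo luminescence served as viability read-out, recorded 10 min after reagent addition at room temperature. HEK 293 cells, 250 cells/well, had been incubated with pintool-transferred compound for 48 or 72 hr at 37 degree Celsius.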
3T3 cytotox: cytotoxic compounds in NIH 3T3 cells | 4.3% of 94,000 active | AID 1345082 | NIH 3T3 viability, CellTiter-Glo ATP luminescence, 48-72 h | Potency, µM (doses to about 96.7 µM), for the others: at the highest dose activity change, negative = cytotoxicity, hits mostly inhibitors; further: on the % scale 0 is the no-effect control and ±100 the full control effect; nearly all actives have a fitted effect of over 55% in size
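Cells were seeded at 400 per well, treated with pin-transferred compound, and kept 48 or 72 hr at 37 °C before CellTiter-Glo addition and luminescence imaging of cellular ATP.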
GPT2 inhibitor: GPT2 alanine aminotransferase inhibition; Q8TD30; Recombinant GPT2, coupled pyruvate oxidase/HRP Amplex Red fluorescence; Potency, µM (titrated, usually from 57.7 µM), inactives show top-dose activity change, negative = inhibition, hits mostly inhibitors; 0.25% of 100,000 active; further: on the % scale 0 is the no-effect control and ±100 the full control effect; nearly all actives have a fitted effect of over 60% in size
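Recombinant GPT2 (10ng/uL) with 250uM a-KG and 2mM L-alanine, 30 min at room temperature, in HEPES pH 7.5 buffer. Pyruvate detected by pyruvate oxidase/HRP/Amplex Red fluorescence after 30 min in the dark; AOA (50uM) as positive control.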
Luciferase inh: inhibitors of firefly (Photinus pyralis) luciferase | P08659 | purified P. pyralis luciferase, luminescence, biochemical | Potency, µM (highest dose often 115 µM), usual class: inhibitors | 2.5% of 76,000 active | AID 1347043; further: on the % scale 0 is the no-effect control and ±100 the full control effect; nearly all actives have a fitted effect of over 65% in size
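Cell-free enzyme assay, 10nM P. pyralis luciferase, luciferin and ATP each at 10uM. Inhibition profiled over a 6-point titration, read as luminescence.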
NPR1 antag: antagonists of human natriuretic peptide receptor Npr1. HEK293 hNpr1 GloSensor cGMP, ANP-stimulated luminescence. P16066. 1.6% of 76,000 active. Potency, µM (highest dose often 46.3 µM), for inactives: at the highest dose activity change, negative = inhibition, hits mostly inhibitors; calls by dose curve; further: on the % scale 0 is the no-effect control and ±100 the full control effect; nearly all actives have a fitted effect of over 60% in size
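HEK293 cells stably expressing human Npr1 and cGMP GloSensor pGS-40F, loaded 2 h with 2% GloSensor reagent, given compound 30 min at room temperature. Luminescence read before and 20 min after 0.1 nM hNppA.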
Npr1 antag conf: hNpr1 antagonism, confirmation assay. Potency, µM (top dose mostly 57.6 µM), without a hit: at the top dose activity change, negative = inhibition, usual class: inhibitors. shares compounds with NPR1 antag. 76% of 1,400 active. HEK293 hNpr1 cGMP GloSensor luminescence, ANP-stimulated. AID 1347044; calls by dose curve; further: nearly all actives have a fitted effect of over 70% in size
NPR2 antag: antagonizes human Npr2, subtype selectivity check. shares compounds with NPR1 antag. HEK293 hNpr2 GloSensor cGMP luminescence, CNP-stimulated. Potency, µM (top dose mostly 57.6 µM), for inactives: at the top dose activity change, negative = inhibition, usual class: inhibitors. 67% of 1,400 active; calls by dose curve; further: nearly all actives have a fitted effect of over 70% in size
Target sequence (P20594 whole entry, looked up): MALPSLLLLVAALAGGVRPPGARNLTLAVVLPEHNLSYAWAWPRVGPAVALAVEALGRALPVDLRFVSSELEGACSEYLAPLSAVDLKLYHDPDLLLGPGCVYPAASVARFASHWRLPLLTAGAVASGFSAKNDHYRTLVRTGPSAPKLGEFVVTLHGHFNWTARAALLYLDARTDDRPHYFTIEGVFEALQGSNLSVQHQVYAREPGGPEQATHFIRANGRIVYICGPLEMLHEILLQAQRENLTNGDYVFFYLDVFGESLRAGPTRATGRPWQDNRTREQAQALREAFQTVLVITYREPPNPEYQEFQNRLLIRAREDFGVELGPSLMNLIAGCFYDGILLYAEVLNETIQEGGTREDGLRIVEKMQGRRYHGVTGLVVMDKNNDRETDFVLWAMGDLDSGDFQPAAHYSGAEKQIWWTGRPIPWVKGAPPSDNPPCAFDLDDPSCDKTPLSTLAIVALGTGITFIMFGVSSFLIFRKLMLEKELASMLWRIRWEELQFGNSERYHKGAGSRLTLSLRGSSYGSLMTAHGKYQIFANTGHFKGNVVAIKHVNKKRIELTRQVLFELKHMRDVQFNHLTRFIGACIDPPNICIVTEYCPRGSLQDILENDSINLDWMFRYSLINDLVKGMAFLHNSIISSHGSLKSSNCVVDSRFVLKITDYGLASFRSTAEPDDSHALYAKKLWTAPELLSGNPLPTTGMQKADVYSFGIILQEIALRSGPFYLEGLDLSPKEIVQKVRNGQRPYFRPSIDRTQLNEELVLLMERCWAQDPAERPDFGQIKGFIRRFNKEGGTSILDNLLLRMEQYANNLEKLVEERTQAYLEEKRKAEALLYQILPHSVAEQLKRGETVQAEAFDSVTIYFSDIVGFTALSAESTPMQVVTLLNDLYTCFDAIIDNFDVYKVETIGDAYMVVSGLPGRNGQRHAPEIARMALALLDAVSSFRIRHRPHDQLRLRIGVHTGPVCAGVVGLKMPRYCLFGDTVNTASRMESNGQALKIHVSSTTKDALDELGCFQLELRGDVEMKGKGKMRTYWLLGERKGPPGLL
FLuc counter: counter-screen for Npr1 antagonists: firefly luciferase inhibitors | shares compounds with NPR1 antag | 0.7% of 1,400 active | purified FLuc enzyme, luminescence, Km substrate | Potency, µM (series often up to 57.6 µM), for inactives: at the highest dose activity change, negative = inhibition, actives largely listed as inhibitors; further: 0% is about no effect
GloSensor cGMP: control cell line activity, Npr1 antagonist counter-screen. AID 1347051. 69% of 1,400 active. HEK293 GloSensor cGMP, SNP-stimulated, luminescence. shares compounds with NPR1 antag. Potency, µM (top dose mostly 57.6 µM), inactives show at the highest dose activity change, negative = inhibition, actives largely listed as inhibitors; calls by dose curve; further: on the % scale 0 is the no-effect control and ±100 the full control effect; nearly all actives have a fitted effect of over 70% in size
* = called active by the depositor; i = inactive; ? = inconclusive; . = not tested or not shown; [ ] = dose if it differs, or a comment. Shown are actives, neighbours in structure and some others; about 10% of the full set was active somewhere. Unless noted, the call rests on the fitted dose curve; in most records, active means well fitted curve in the direction sought with a large enough effect; inconclusive means small, poorly fitted or top-dose-only effect, or another doubt; inactive means no such curve, though single readings can be large; an effect the other way counts as inactive or inconclusive. Potency means the concentration at half of the fitted maximal effect.

SMILES	HEK cytotox	3T3 cytotox	GPT2 inhibitor	Luciferase inh	NPR1 antag	Npr1 antag conf	NPR2 antag	FLuc counter	GloSensor cGMP
CCOc1ccc(NC(=O)CCC2CCN(c3cc(NC4CC4)ncn3)CC2)cc1	?	-19%	-1%	i	?	?	?	-29%	?
Cc1ccc(-c2ccc(O)cn2)c2cccnc12	?	-41%	?	i	?	?	?	-3%	?
O=C(NC1CCCN(c2cc(-c3ccc(F)cc3)[nH]n2)C1)c1ccc(C(F)(F)F)cc1 (stereo unspecified)	?	-17%	-9%	i	-7%	.	.	.	.
Cc1ccc(F)cc1CN1CCOc2cc([S+](=O)([O-])N(C)C)ccc2C1	40µM*	?	i	i	35µM*	40µM*	40µM*	-2%[86.2 µM]	35µM*
COc1ccc(-c2noc(COC(=O)C3=CN(C)S(=O)(=O)N=C3C)n2)cc1	?	-24%	i	i	7.9µM*	12µM*	17µM*	-8%	14µM*
Cc1ccc(C2Cn3nnc(C(=O)N4CCC(C(=O)NC5CCCCCC5)CC4)c3CO2)cc1 (stereo unspecified)	?	-26%	-3%	?	-12%	.	.	.	.
COc1ccccc1Nc1ccnc(N2CCC(C(=O)N3CCCC3)CC2)n1	?	?	i	.	.	.	.	.	.
O=[S+]([O-])(Nc1ccccc1)c1ccc2c(c1)OCCN(Cc1cccnc1)C2	?	?	-3%[88.5 µM]	i	22µM*	40µM*	?	6%[86.2 µM]	40µM*
COC(=O)c1cccc(NC(=S)N[C@H]2CO[C@H]3[C@@H]2OC[C@H]3OC(=O)Nc2ccccc2)c1	-29%	-13%	-7%	i	-21%	.	.	.	.
COc1ccc(CC(=O)NC2CCN(c3cc(-c4ccc(F)cc4)[nH]n3)C2)cc1OC (stereo unspecified)	?	?	?	i	13µM*	22µM*	22µM*	-1%	24µM*
O=C1c2c(nc(COc3ccc4c(c3)OCO4)n2Cc2ccccc2)NCCN1Cc1ccccc1F	35µM*	?	-10%	i	?	24µM*	?	4%	?
O=C(c1ccc(Br)cc1)N1CCN(c2cc(-c3ccc(Cl)cc3)[nH]n2)CC1	45µM*	40µM*	i	i	?	22µM*	24µM*	0%	15µM*
Cn1cc(-c2cnc3[nH]cc(CC(=O)Nc4ccc(C(F)(F)F)cc4)c3c2)cn1	?	?	-8%[88.5 µM]	i	?	?	?	-1%[86.2 µM]	?
COc1ccc(NC(=O)c2cccc3c2CCN3C(=O)c2ccc(F)cc2)c(OC)c1	32µM*	?	?	i	18µM*	24µM*	24µM*	-12%	22µM*
CC1(C)[C@H](Cc2cc(COC(=O)c3cccs3)on2)C[C@@H]1NC(=O)c1cccs1	?	?	-12%[88.5 µM]	i	25µM*	35µM*	35µM*	1%[86.2 µM]	40µM*
CC(C)[C@@H]1C[C@@H]2C[C@@H](N(C)Cc3ccccc3)C[C@]2(c2ccccc2)CO1	?	-28%	.	.	.	.	.	.	.
COc1ccc(S(=O)(=O)N2CCc3c(C(=O)NCc4cccc(F)c4)cccc32)cc1	?	-25%	-22%	i	?	?	?	-13%	?
COc1cccc(CC(=O)N2CCC3(CC2)CN(c2ccccc2)C3=O)c1	?	?	4%	.	.	.	.	.	.
Cc1ccccc1CNC(=O)CCC[C@H]1NC[C@@H]2C[C@H]1CN(Cc1ccccc1)C2	?	?	i	i	-15%	.	.	.	.
CCC(c1cccs1)N1C(=O)[C@H]2CN(S(=O)(=O)c3ccc(C)c(C)c3)C[C@H]2C1=O (stereo partly specified)	-1%	-30%	i	i	-12%	.	.	.	.
O=C(c1ccccc1)N1CCN(c2cc(-c3ccc(Cl)cc3)[nH]n2)CC1	?	?	i	i	?	?	?	0%	?
Cc1ccccc1OCC(=O)NC1CCN(c2cc(-c3ccccc3)[nH]n2)CC1	25µM*	?	1%	i	11µM*	15µM*	22µM*	-2%	11µM*
CC1=C[C@@H](CNCCN2CCNC2=O)[C@H](C(C)C)C[C@H]1Cc1nnc(-c2cccnc2)o1	-1%	-7%	i	i	8%	.	.	.	.
COc1ccc(N2CC3CCC(C2)N3C(=O)c2ccc3c(c2)OCO3)cc1	?	?	i	.	.	.	.	.	.
Clc1ccc(C2Cn3nnc(-c4nc(C5CC5)no4)c3CO2)cc1 (stereo unspecified)	?	?	i	i	?	?	-22%	4%	1%
CC(C)(C)c1cc(C[C@@H]2C[C@H](NS(C)(=O)=O)C2(C)C)no1	?	-15%[174 µM]	-9%[88.5 µM]	i	-2%[70.6 µM]	.	.	.	.
CCn1cc(CN2CC[C@H]3C(=O)NCCCCCCN(Cc4ccncc4)[C@@H]3C2)cn1	-13%	-22%	i	i	-1%	.	.	.	.
O=C(NCc1ccccc1)c1nc2c(o1)CCN(Cc1ccc(F)cc1)CC2	?	?	4%[88.5 µM]	i	?	35µM*	35µM*	0%[86.2 µM]	35µM*
